Assay results as given in publication PMC11006913.

Columns and labels:
Assay in all cases: PBM; 200 nM protein, PBS
Conditions in all cases: dsDNA, one strand shown
PROP1 [1] = biological target: PROP1 (Homo sapiens, UniProt O75360 56-141)
PROP1 [2] = biological target: PROP1 (Homo sapiens, UniProt O75360 56-141, R99H)
PROP1 [3] = biological target: PROP1 (Homo sapiens, UniProt O75360 56-141, F88S)
VAX1 = VAX1 (Homo sapiens, UniProt Q5SQQ9 86-172)
Chain of VAX1 (Q5SQQ9 86-172): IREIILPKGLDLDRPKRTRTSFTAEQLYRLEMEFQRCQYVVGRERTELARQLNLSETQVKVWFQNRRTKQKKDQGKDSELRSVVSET

Chain of PROP1 (Homo sapiens, UniProt O75360 56-141) (O75360 56-141): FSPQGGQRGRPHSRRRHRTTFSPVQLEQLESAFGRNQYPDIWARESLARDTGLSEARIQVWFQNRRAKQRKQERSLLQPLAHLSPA
Chain of PROP1 (Homo sapiens, UniProt O75360 56-141, F88S) (O75360 56-141 F88S): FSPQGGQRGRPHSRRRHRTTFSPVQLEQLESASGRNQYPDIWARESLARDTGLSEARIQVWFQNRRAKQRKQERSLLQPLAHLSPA
Chain of PROP1 (Homo sapiens, UniProt O75360 56-141, R99H) (O75360 56-141 R99H): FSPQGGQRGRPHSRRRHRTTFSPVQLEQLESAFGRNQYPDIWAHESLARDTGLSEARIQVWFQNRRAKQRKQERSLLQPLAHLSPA

Row | Sequence | binding signal (PROP1 [1]) | binding signal (PROP1 [2]) | binding signal (PROP1 [3]) | binding signal (VAX1)
1 | AGGCTCCG | 6.78 upbm affinity estimate (log intensity, higher = more binding, comparable within an allelic series) | 6.73 upbm affinity estimate (log intensity, higher = more binding, comparable within an allelic series) | 6.8 upbm affinity estimate (log intensity, higher = more binding, comparable within an allelic series) | –
2 | GCTCCGCA | 6.82 upbm affinity estimate (log intensity, higher = more binding, comparable within an allelic series) | 6.82 upbm affinity estimate (log intensity, higher = more binding, comparable within an allelic series) | 6.66 upbm affinity estimate (log intensity, higher = more binding, comparable within an allelic series) | –
3 | GCGGCCGA | 6.81 upbm affinity estimate (log intensity, higher = more binding, comparable within an allelic series) | 6.82 upbm affinity estimate (log intensity, higher = more binding, comparable within an allelic series) | 6.76 upbm affinity estimate (log intensity, higher = more binding, comparable within an allelic series) | –
4 | CGATGCCC | 6.76 upbm affinity estimate (log intensity, higher = more binding, comparable within an allelic series) | 6.86 upbm affinity estimate (log intensity, higher = more binding, comparable within an allelic series) | 6.71 upbm affinity estimate (log intensity, higher = more binding, comparable within an allelic series) | –
5 | CACGTCGC | 6.91 upbm affinity estimate (log intensity, higher = more binding, comparable within an allelic series) | 6.79 upbm affinity estimate (log intensity, higher = more binding, comparable within an allelic series) | 6.8 upbm affinity estimate (log intensity, higher = more binding, comparable within an allelic series) | –
6 | CCCGCGCA | 6.78 upbm affinity estimate (log intensity, higher = more binding, comparable within an allelic series) | 6.9 upbm affinity estimate (log intensity, higher = more binding, comparable within an allelic series) | 6.76 upbm affinity estimate (log intensity, higher = more binding, comparable within an allelic series) | –
7 | GACAGGGC | 6.65 upbm affinity estimate (log intensity, higher = more binding, comparable within an allelic series) | 6.63 upbm affinity estimate (log intensity, higher = more binding, comparable within an allelic series) | 6.47 upbm affinity estimate (log intensity, higher = more binding, comparable within an allelic series) | –
8 | GTCTCGAA | 6.78 upbm affinity estimate (log intensity, higher = more binding, comparable within an allelic series) | 6.8 upbm affinity estimate (log intensity, higher = more binding, comparable within an allelic series) | 7.1 upbm affinity estimate (log intensity, higher = more binding, comparable within an allelic series) | –
9 | GGCCACCA | 6.96 upbm affinity estimate (log intensity, higher = more binding, comparable within an allelic series) | 6.82 upbm affinity estimate (log intensity, higher = more binding, comparable within an allelic series) | 6.75 upbm affinity estimate (log intensity, higher = more binding, comparable within an allelic series) | –
10 | AAGGGAGT | 6.58 upbm affinity estimate (log intensity, higher = more binding, comparable within an allelic series) | 6.7 upbm affinity estimate (log intensity, higher = more binding, comparable within an allelic series) | 6.82 upbm affinity estimate (log intensity, higher = more binding, comparable within an allelic series) | –
11 | AGCCTGGC | 6.55 upbm affinity estimate (log intensity, higher = more binding, comparable within an allelic series) | 6.87 upbm affinity estimate (log intensity, higher = more binding, comparable within an allelic series) | 6.67 upbm affinity estimate (log intensity, higher = more binding, comparable within an allelic series) | –
12 | ATATTTGC | 8.36 upbm affinity estimate (log intensity, higher = more binding, comparable within an allelic series) | 7.99 upbm affinity estimate (log intensity, higher = more binding, comparable within an allelic series) | 7.34 upbm affinity estimate (log intensity, higher = more binding, comparable within an allelic series) | –
13 | GCTAGACC | 6.61 upbm affinity estimate (log intensity, higher = more binding, comparable within an allelic series) | 6.75 upbm affinity estimate (log intensity, higher = more binding, comparable within an allelic series) | 6.62 upbm affinity estimate (log intensity, higher = more binding, comparable within an allelic series) | –
14 | CGCGTCCC | 6.69 upbm affinity estimate (log intensity, higher = more binding, comparable within an allelic series) | 6.77 upbm affinity estimate (log intensity, higher = more binding, comparable within an allelic series) | 6.52 upbm affinity estimate (log intensity, higher = more binding, comparable within an allelic series) | –
15 | CTCTGGAA | 6.65 upbm affinity estimate (log intensity, higher = more binding, comparable within an allelic series) | 6.87 upbm affinity estimate (log intensity, higher = more binding, comparable within an allelic series) | 6.91 upbm affinity estimate (log intensity, higher = more binding, comparable within an allelic series) | –
16 | AATTGGCG | 9.12 upbm affinity estimate (log intensity, higher = more binding, comparable within an allelic series) | 8.88 upbm affinity estimate (log intensity, higher = more binding, comparable within an allelic series) | 7.29 upbm affinity estimate (log intensity, higher = more binding, comparable within an allelic series) | –
17 | AGACCGTC | 6.82 upbm affinity estimate (log intensity, higher = more binding, comparable within an allelic series) | 6.83 upbm affinity estimate (log intensity, higher = more binding, comparable within an allelic series) | 6.81 upbm affinity estimate (log intensity, higher = more binding, comparable within an allelic series) | –
18 | ATGCCAGC | 6.71 upbm affinity estimate (log intensity, higher = more binding, comparable within an allelic series) | 6.77 upbm affinity estimate (log intensity, higher = more binding, comparable within an allelic series) | 6.73 upbm affinity estimate (log intensity, higher = more binding, comparable within an allelic series) | –
19 | AATATGAA | 8.47 upbm affinity estimate (log intensity, higher = more binding, comparable within an allelic series) | 8.01 upbm affinity estimate (log intensity, higher = more binding, comparable within an allelic series) | 7.42 upbm affinity estimate (log intensity, higher = more binding, comparable within an allelic series) | –
20 | TGATTACA | 9.42 upbm affinity estimate (log intensity, higher = more binding, comparable within an allelic series) | 8.57 upbm affinity estimate (log intensity, higher = more binding, comparable within an allelic series) | 7.5 upbm affinity estimate (log intensity, higher = more binding, comparable within an allelic series) | –
21 | GGCTGACC | 6.72 upbm affinity estimate (log intensity, higher = more binding, comparable within an allelic series) | 6.74 upbm affinity estimate (log intensity, higher = more binding, comparable within an allelic series) | 6.56 upbm affinity estimate (log intensity, higher = more binding, comparable within an allelic series) | –
22 | GATAGTTA | 8.6 upbm affinity estimate (log intensity, higher = more binding, comparable within an allelic series) | 8.09 upbm affinity estimate (log intensity, higher = more binding, comparable within an allelic series) | 7.39 upbm affinity estimate (log intensity, higher = more binding, comparable within an allelic series) | –
23 | CCTGTTAG | 8.32 upbm affinity estimate (log intensity, higher = more binding, comparable within an allelic series) | 8.15 upbm affinity estimate (log intensity, higher = more binding, comparable within an allelic series) | 7.19 upbm affinity estimate (log intensity, higher = more binding, comparable within an allelic series) | –
24 | GCGGACGC | 6.53 upbm affinity estimate (log intensity, higher = more binding, comparable within an allelic series) | 6.66 upbm affinity estimate (log intensity, higher = more binding, comparable within an allelic series) | 6.56 upbm affinity estimate (log intensity, higher = more binding, comparable within an allelic series) | –

Row | Sequence | binding signal (PROP1 [1]) | binding signal (PROP1 [2]) | binding signal (PROP1 [3]) | binding signal (VAX1)
25 | ACGGTAGG | 6.51 upbm affinity estimate (log intensity, higher = more binding, comparable within an allelic series) | 6.62 upbm affinity estimate (log intensity, higher = more binding, comparable within an allelic series) | 6.62 upbm affinity estimate (log intensity, higher = more binding, comparable within an allelic series) | –
26 | ATCTTAAC | 8.34 upbm affinity estimate (log intensity, higher = more binding, comparable within an allelic series) | 7.85 upbm affinity estimate (log intensity, higher = more binding, comparable within an allelic series) | 7.45 upbm affinity estimate (log intensity, higher = more binding, comparable within an allelic series) | –
27 | CTTGGGTC | 6.81 upbm affinity estimate (log intensity, higher = more binding, comparable within an allelic series) | 6.75 upbm affinity estimate (log intensity, higher = more binding, comparable within an allelic series) | 6.83 upbm affinity estimate (log intensity, higher = more binding, comparable within an allelic series) | –
28 | AGCTCCCG | 6.72 upbm affinity estimate (log intensity, higher = more binding, comparable within an allelic series) | 6.63 upbm affinity estimate (log intensity, higher = more binding, comparable within an allelic series) | 6.46 upbm affinity estimate (log intensity, higher = more binding, comparable within an allelic series) | –
29 | GCAAATAA | 9 upbm affinity estimate (log intensity, higher = more binding, comparable within an allelic series) | 8.48 upbm affinity estimate (log intensity, higher = more binding, comparable within an allelic series) | 7.34 upbm affinity estimate (log intensity, higher = more binding, comparable within an allelic series) | –
30 | AACTAAAT | 9.34 upbm affinity estimate (log intensity, higher = more binding, comparable within an allelic series) | 8.6 upbm affinity estimate (log intensity, higher = more binding, comparable within an allelic series) | 7.5 upbm affinity estimate (log intensity, higher = more binding, comparable within an allelic series) | –
31 | CCCGGGAA | 6.78 upbm affinity estimate (log intensity, higher = more binding, comparable within an allelic series) | 6.79 upbm affinity estimate (log intensity, higher = more binding, comparable within an allelic series) | 6.66 upbm affinity estimate (log intensity, higher = more binding, comparable within an allelic series) | –
32 | CCAGGGTC | 6.75 upbm affinity estimate (log intensity, higher = more binding, comparable within an allelic series) | 6.85 upbm affinity estimate (log intensity, higher = more binding, comparable within an allelic series) | 6.62 upbm affinity estimate (log intensity, higher = more binding, comparable within an allelic series) | –
33 | AATGGGGC | 8.17 upbm affinity estimate (log intensity, higher = more binding, comparable within an allelic series) | – | 7.05 upbm affinity estimate (log intensity, higher = more binding, comparable within an allelic series) | –
34 | GTGCGCCA | 6.79 upbm affinity estimate (log intensity, higher = more binding, comparable within an allelic series) | 6.83 upbm affinity estimate (log intensity, higher = more binding, comparable within an allelic series) | 6.75 upbm affinity estimate (log intensity, higher = more binding, comparable within an allelic series) | –
35 | AATCACCT | 8.74 upbm affinity estimate (log intensity, higher = more binding, comparable within an allelic series) | – | 7.3 upbm affinity estimate (log intensity, higher = more binding, comparable within an allelic series) | –
36 | GGAGCAGA | 6.75 upbm affinity estimate (log intensity, higher = more binding, comparable within an allelic series) | 6.89 upbm affinity estimate (log intensity, higher = more binding, comparable within an allelic series) | 6.82 upbm affinity estimate (log intensity, higher = more binding, comparable within an allelic series) | –
37 | AACTAAGC | – | – | – | 9.21 upbm affinity estimate (log intensity, higher = more binding, comparable within an allelic series)
38 | AGAGCCGG | 6.81 upbm affinity estimate (log intensity, higher = more binding, comparable within an allelic series) | 6.67 upbm affinity estimate (log intensity, higher = more binding, comparable within an allelic series) | 6.47 upbm affinity estimate (log intensity, higher = more binding, comparable within an allelic series) | –
39 | AATCTATA | 8.79 upbm affinity estimate (log intensity, higher = more binding, comparable within an allelic series) | 8.14 upbm affinity estimate (log intensity, higher = more binding, comparable within an allelic series) | 7.56 upbm affinity estimate (log intensity, higher = more binding, comparable within an allelic series) | –
40 | GGTAAATA | 8.63 upbm affinity estimate (log intensity, higher = more binding, comparable within an allelic series) | 8.23 upbm affinity estimate (log intensity, higher = more binding, comparable within an allelic series) | 7.4 upbm affinity estimate (log intensity, higher = more binding, comparable within an allelic series) | –
41 | TCCAATCA | 8.66 upbm affinity estimate (log intensity, higher = more binding, comparable within an allelic series) | 8.18 upbm affinity estimate (log intensity, higher = more binding, comparable within an allelic series) | 7.02 upbm affinity estimate (log intensity, higher = more binding, comparable within an allelic series) | –
42 | CGCGGTCC | 6.77 upbm affinity estimate (log intensity, higher = more binding, comparable within an allelic series) | 6.82 upbm affinity estimate (log intensity, higher = more binding, comparable within an allelic series) | 6.49 upbm affinity estimate (log intensity, higher = more binding, comparable within an allelic series) | –
43 | CCTGTTAC | 7.8 upbm affinity estimate (log intensity, higher = more binding, comparable within an allelic series) | – | 7.11 upbm affinity estimate (log intensity, higher = more binding, comparable within an allelic series) | –
44 | AAGTTAAG | 7.89 upbm affinity estimate (log intensity, higher = more binding, comparable within an allelic series) | – | 7.07 upbm affinity estimate (log intensity, higher = more binding, comparable within an allelic series) | –
45 | CTCAGCGC | 6.82 upbm affinity estimate (log intensity, higher = more binding, comparable within an allelic series) | 6.86 upbm affinity estimate (log intensity, higher = more binding, comparable within an allelic series) | 6.88 upbm affinity estimate (log intensity, higher = more binding, comparable within an allelic series) | –
46 | AAATCATG | 8.42 upbm affinity estimate (log intensity, higher = more binding, comparable within an allelic series) | – | 7.26 upbm affinity estimate (log intensity, higher = more binding, comparable within an allelic series) | –
47 | ATTACTAA | 9.85 upbm affinity estimate (log intensity, higher = more binding, comparable within an allelic series) | 9.4 upbm affinity estimate (log intensity, higher = more binding, comparable within an allelic series) | 7.62 upbm affinity estimate (log intensity, higher = more binding, comparable within an allelic series) | –
